# Measured values: the supplement of paper PMC7335073
# The full ranking holds about 4,100 sequences; the median of “relative CpG methylation activity (normalised to average over all NNNCGNNN flanks)” is about 0.87, and the highest 2% start at about 2.4. The list comes from a sample in which the highest values are over-represented; it also holds similar and randomly drawn sequences.
# Molecular target: DNMT3A catalytic domain (mouse) (UniProt O88508)
# Assay: relative CpG methylation activity (normalised to average over all NNNCGNNN flanks) (relative (1 = mean)); higher = more methylation of the central CpG
# Settings: system: in vitro, murine catalytic domain; CpG state: hemimethylated substrate pool; residues: 608-908
# Method: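 Deep enzymology: a pool of dsDNA substrates with a central CpG flanked by 10 random nucleotides on each side was methylated by the murine DNMT3A or DNMT3B catalytic domain (0.8 mM SAM, 37 °C, 60 min). Methylation was then read out by hairpin ligation, bisulfite conversion and NGS. Values are the average methylation of each NNNCGNNN context (±3 flanks; the outer flanks are random and averaged over), normalised to the overall mean, so 1 = average activity.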
row,Sequence,relative CpG methylation activity
1,TTACGCTA,1.94
2,ACACGCAC,1.72
3,TGCCGCTC,1.84
4,AGGCGTTA,0.256
5,ACACGCTT,2.37
6,GTACGAGC,2.12
7,GATCGCCG,0.545
8,CTCCGAAG,1.01
9,TGACGCTT,1.05
10,ATCCGCGT,1.34
11,TGTCGGAA,0.614
12,GCACGGGA,1.04
13,CTCCGTCA,1.79
14,GAGCGCTT,2.07
15,ATCCGCTT,2.13
16,GTACGTCT,2.06
17,ACACGCCA,2.02
18,ACCCGCCT,2.44
19,CTACGATG,1.2
20,CGCCGATA,0.761

row,Sequence,relative CpG methylation activity
1,TTCCGACG,1.77
2,GAACGAGC,1.12
3,CTCCGCCA,2.37
4,CGCCGACA,0.962
5,ATACGAGC,2.39
6,TCACGCTG,1.32
7,GTGCGCCC,2.22
8,ATCCGGAA,0.939
9,TAACGCCC,1.61
10,CTACGTAA,2.4
11,CTACGCCA,2.74
12,CGTCGAGC,1.06
13,GGACGATA,0.784
14,CTCCGTCG,1.92
15,GCACGTCA,1.86
16,TTCCGCGC,2.03
17,AAACGTCA,1.14
18,GTCCGCTT,2.54
19,TGTCGAAC,0.773
20,GCACGATT,1.02

row,Sequence,relative CpG methylation activity
1,TAACGTAC,0.748
2,AGACGTCA,1.03
3,ATACGCTA,2.15
4,CTCCGTCC,2.65
5,GTACGCCG,1.9
6,ATCCGCCC,2.96
7,CAACGCTA,0.826
8,CTCCGCCG,2.31
9,TTACGCAC,2.32
10,TTTCGCCG,1.83
11,TATCGTTG,0.26
12,TTACGCAT,2.29
13,ATGCGGCC,1.64
14,AAGCGCAT,0.582
15,ATACGGTC,2.39
16,ATACGCCC,2.85
17,AACCGACT,0.927
18,TCTCGGTG,0.645
